Measurements published in the antibiotic and cytotoxicity screens of Wong et al. (2023).
About 1,500 (3.8%) of roughly 39,000 compounds were called active. What follows is part of a selection rich in actives, with near analogues and random picks from the rest.

What follows are compounds tested on HSkMC (human skeletal muscle cells) (assay: cytotoxicity call (relative viability < 0.9)). Conditions: 10 µM.

Row | SMILES | cytotoxicity call
1 | C[C@H]1CN([C@@H](C)CO)C(=O)Cc2cc(NC(=O)Nc3ccc4c(c3)OCO4)ccc2O[C@H]1CN(C)Cc1ccc(Cl)c(Cl)c1 | active
2 | C[C@@H]1CN([C@H](C)CO)C(=O)c2cc(NC(=O)CCCN(C)C)ccc2O[C@H]1CN(C)S(=O)(=O)c1cn(C)cn1 | inactive
3 | Cc1ccc(S(=O)(=O)N(C)C[C@H]2Oc3ccc(NC(=O)C4CC4)cc3CC(=O)N([C@@H](C)CO)C[C@H]2C)cc1 | inactive
4 | C[C@H](CO)N1C[C@H](C)[C@H](CN(C)C(=O)Nc2ccc(C(F)(F)F)cc2)Oc2ccc(NC(=O)Nc3ccccc3)cc2C1=O | active
5 | C[C@@H]1CN([C@@H](C)CO)C(=O)c2cc(-c3cccc(C(=O)N(C)C)c3)cnc2O[C@@H]1CN(C)C(=O)Cc1ccccn1 | inactive
6 | C[C@@H]1CCCCO[C@H](CN(C)Cc2ccc(Cl)c(Cl)c2)[C@H](C)CN([C@@H](C)CO)C(=O)c2cc(NC(=O)CCC(F)(F)F)ccc2O1 | inactive
7 | O=C(NCC(F)(F)F)c1cc2c(c(-c3cccc(-c4ccccc4F)c3)n1)[C@@H](CCO)N(C(=O)CC1CC1)C2 | active
8 | Cc1cnc2c(c1NCCN(C)C)c(=O)n(C)c(=O)n2C | inactive
9 | O=C(O)[C@@H]1CCCNC1 | inactive
10 | COCCOC(=O)N1C(=O)[C@@]2(c3cc(C#CC4(O)CCCCCC4)ccc31)[C@H](C(=O)N1CCCCCCC1)[C@H]1C(=O)O[C@H](c3ccccc3)[C@H](c3ccccc3)N1[C@@H]2c1ccc(OCCO)cc1 | inactive
11 | Cc1ccc(S(=O)(=O)Nc2ccc3c(c2)C(=O)N([C@H](C)CO)C[C@H](C)[C@H](CN(C)Cc2ccc(Oc4ccccc4)cc2)O3)cc1 | inactive
12 | CC(C)NC(=O)N(C)C[C@@H]1Oc2ccc(NS(=O)(=O)c3cn(C)cn3)cc2CC(=O)N([C@@H](C)CO)C[C@@H]1C | inactive
13 | Cc1ccc(CN)cc1Cl | inactive
14 | C[C@@H]1COCC(=O)N1 | inactive
15 | C[C@@H]1CN([C@H](C)CO)C(=O)c2cc(NC(=O)Cc3ccccc3)ccc2O[C@@H]1CN(C)C(=O)Nc1ccc(C(F)(F)F)cc1 | inactive
16 | C[C@H](CO)N1C[C@H](C)[C@@H](CN(C)C(=O)Nc2cc(F)ccc2F)Oc2cc(/C=C/c3ccccc3)ccc2S1(=O)=O | inactive
17 | C[C@@H]1CN([C@H](C)CO)C(=O)c2cc(NS(=O)(=O)c3ccc(Cl)cc3)ccc2O[C@H]1CN(C)Cc1ccc(-c2ccccc2)cc1 | active
18 | C[C@@H]1CCCCO[C@@H](CN(C)CC2CCCCC2)[C@H](C)CN([C@@H](C)CO)C(=O)c2cc(NC(=O)Nc3ccc(F)cc3)ccc2O1 | inactive
19 | CC(C)NC(=O)N(C)C[C@H]1Oc2c(NS(=O)(=O)c3ccc(Cl)cc3)cccc2C(=O)N([C@@H](C)CO)C[C@H]1C | inactive
20 | Cc1noc(C)c1NC(=O)Nc1ccc2c(c1)C(=O)N([C@@H](C)CO)C[C@H](C)[C@H](CN(C)C(=O)Nc1ccc(C(F)(F)F)cc1)OCCCC[C@H](C)O2 | inactive
21 | COc1ccccc1C#Cc1cnc2c(c1)C(=O)N([C@H](C)CO)C[C@H](C)[C@@H](CN(C)C(=O)CC1CC1)O2 | inactive
22 | COc1ccc(S(=O)(=O)Nc2ccc3c(c2)C(=O)N([C@H](C)CO)C[C@H](C)[C@@H](CN(C)Cc2ccc(C(F)(F)F)cc2)OCCCC[C@@H](C)O3)cc1 | active
23 | C[C@H]1CN([C@@H](C)CO)C(=O)c2cc(NS(=O)(=O)c3ccc(Cl)cc3)ccc2O[C@@H]1CN(C)Cc1ccc(C(F)(F)F)cc1 | active
24 | Cc1cc(C)c(/N=c2\scc(C)n2Cc2ccccc2)c(C)c1 | inactive
25 | C[C@H](CO)N1C[C@H](C)[C@@H](CN(C)C(=O)Nc2ccc3c(c2)OCO3)Oc2ccc(NC(=O)Cn3cnnn3)cc2CC1=O | inactive

Row | SMILES | cytotoxicity call
26 | O=C(O)CNC(=O)[C@H]1COc2ccccc2O1 | inactive
27 | O=C(NCCN1CCCC1)[C@H]1[C@H](CO)[C@H]2Cn3c(cccc3=O)[C@@H]1N2C(=O)c1ccccc1 | inactive
28 | C[C@H](CO)N1C[C@H](C)[C@H](CN(C)Cc2ccc(-c3ccccc3)cc2)Oc2ccc(NC(=O)Nc3ccc(F)cc3)cc2C1=O | inactive
29 | CC(=O)N1[C@H](CNC(=O)CN2CCOCC2)[C@@H](c2ccccc2)[C@@H]1CO | inactive
30 | CCCCCCc1nc(CCCc2cc3c(c(CCCCCC)n2)[Si](C(C)C)(C(C)C)O[C@H]3c2ccccc2)cc2c1[Si](C(C)C)(C(C)C)O[C@H]2c1ccccc1 | inactive
31 | COc1ccc(S(=O)(=O)N(C)C[C@@H]2OCCCC[C@H](C)Oc3ccc(NS(=O)(=O)c4ccc(Cl)cc4)cc3C(=O)N([C@H](C)CO)C[C@H]2C)cc1 | inactive
32 | C[C@H](CO)N1C[C@H](C)[C@@H](CN(C)C(=O)CCN2CCCCC2)Oc2ncc(C#Cc3ccccn3)cc2C1=O | inactive
33 | CCN(CC)S(=O)(=O)c1nnc[nH]1 | inactive
34 | O=C1c2c(O)cccc2C(C2OC(CO)C(O)C(O)C2O)c2cc(CO)cc(O)c21 (centres undefined) | inactive
35 | C[C@@H]1CN([C@@H](C)CO)C(=O)Cc2cc(NC(=O)Nc3ccc(F)cc3)ccc2O[C@H]1CN(C)Cc1ccc(Cl)c(Cl)c1 | active
36 | O=C(Nc1ccc(C(F)(F)F)cc1)Nc1cccc(Cl)c1 | active
37 | O=C(C[C@@H]1CC[C@H]2[C@@H](COC[C@@H](O)CN2S(=O)(=O)c2ccc(Cl)cc2)O1)NCCN1CCCC1 | inactive
38 | CC[N+](C)(CC)Cc1ccccc1 | inactive
39 | C[C@@H]1CCCCO[C@H](CN(C)C(=O)c2ccccc2)[C@@H](C)CN([C@H](C)CO)C(=O)c2cc(NC(=O)C3CCCCC3)ccc2O1 | inactive
40 | C[C@H]1CN([C@@H](C)CO)C(=O)Cc2cc(NC(=O)CCCCCC(=O)Nc3ccccc3N)ccc2O[C@@H]1CN(C)Cc1ccc(Cl)c(Cl)c1 | inactive
41 | CC(C)NC(=O)N(C)C[C@H]1Oc2ccc(NC(=O)CCN3CCOCC3)cc2CC(=O)N([C@@H](C)CO)C[C@@H]1C | inactive
42 | C[C@H](CO)N1C[C@H](C)[C@H](CN(C)Cc2ccc(C(=O)Nc3ccccc3N)cc2)Oc2ccc(NC(=O)Cc3cn(C)c4ccccc34)cc2CC1=O | active
43 | C[C@H](CO)N1C[C@H](C)[C@@H](CN(C)Cc2ccc(Cl)c(Cl)c2)Oc2ccc(NC(=O)Cc3cn(C)c4ccccc34)cc2C1=O | inactive
44 | Cc1ccc(S(=O)(=O)N(C)C[C@@H]2Oc3c(NC(=O)Nc4ccc(C(F)(F)F)cc4)cccc3C(=O)N([C@H](C)CO)C[C@@H]2C)cc1 | inactive
45 | O=C(N[C@@H](c1ccc(-c2ccccc2)cc1)c1cnccn1)C1CCN(Cc2ccc(Oc3ccccc3)cc2)CC1 | inactive
46 | C[C@H]1CN([C@@H](C)CO)C(=O)CCCn2cc(nn2)CO[C@H]1CN(C)C(=O)C1CC1 | inactive
47 | Oc1ccc(C2(c3ccccc3F)CCC(F)(F)CC2)cc1 | inactive
48 | C[C@H]1CCCCO[C@H](CN(C)CC2CCCCC2)[C@@H](C)CN([C@@H](C)CO)C(=O)c2cc(NC(=O)Nc3ccc(F)cc3)ccc2O1 | inactive
49 | COc1ccc(CCN(C)CCCOc2ccc(S(=O)(=O)c3c(C(C)C)cn4ccccc34)cc2)cc1OC | active
50 | CO[C@@H]1[C@@H](O[C@@H]2O[C@H](C)[C@@H](O[C@H]3C[C@@](C)(O)[C@@H](OC(=O)CC(C)C)[C@H](C)O3)[C@H](N(C)C)[C@H]2O)[C@@H](CC=O)C[C@@H](C)[C@@H](O)/C=C\C=C/C[C@@H](C)OC(=O)C[C@H]1OC(C)=O | inactive

Row | SMILES | cytotoxicity call
51 | COc1ccccc1-c1cccc(-c2nc(C(=O)Nc3nccs3)cc3c2[C@@H](CCO)N(C(=O)CC2CC2)C3)c1 | inactive
52 | C[C@@H](O)C#Cc1ccc2c(c1)O[C@H](CN(C)C(=O)Cc1ccccn1)[C@@H](C)CN([C@@H](C)CO)S2(=O)=O | inactive
53 | C=C(/C=C/CNS(=O)(=O)c1ccc(C)cc1)[C@H](O)[C@H]1CCCN1S(=O)(=O)c1ccccc1[N+](=O)[O-] | inactive
54 | O=C(C[C@@H]1CC=CC[C@@H](Cc2ccc(F)cc2)C(=O)OC[C@H](Cc2c[nH]c3ccccc23)NC1=O)NCCO | inactive
55 | C[C@]12C[C@]3(O)O[C@@H](O1)[C@]1(COC(=O)c4ccccc4)[C@H]3C[C@@]12O[C@@H]1O[C@H](CO)[C@@H](O)[C@H](O)[C@H]1O | inactive
56 | COc1ccccc1[C@@H](NC(=O)C1CCN(CCOc2ccc(Cl)cc2Cl)CC1)c1ccccn1 | inactive
57 | C[C@@H]1CN([C@@H](C)CO)C(=O)c2cccc(NC(=O)Nc3ccc(F)cc3)c2O[C@@H]1CN(C)C(=O)Nc1ccc(C(F)(F)F)cc1 | inactive
58 | C[C@@H]1CN([C@@H](C)CO)C(=O)c2cc(NC(=O)CCC(F)(F)F)ccc2O[C@H]1CN(C)C(=O)Nc1cccc2ccccc12 | inactive
59 | C[C@H](CO)N1C[C@H](C)[C@H](CN(C)C(=O)Nc2ccc(F)cc2)Oc2ccc(NS(=O)(=O)c3cn(C)cn3)cc2CC1=O | inactive
60 | Cc1ccc(S(=O)(=O)Nc2ccc3c(c2)C(=O)N([C@@H](C)CO)C[C@@H](C)[C@@H](CN(C)Cc2ccc(-c4ccccc4)cc2)O3)cc1 | inactive
61 | c1ccc(-c2nc(C34CC5CC(CC(C5)C3)C4)cs2)cc1 | inactive
62 | Cc1ccc(S(=O)(=O)N(C)C[C@@H]2Oc3ccc(NS(C)(=O)=O)cc3C(=O)N([C@@H](C)CO)C[C@@H]2C)cc1 | inactive
63 | C[C@@H]1CN([C@H](C)CO)C(=O)c2cc(NC(=O)Nc3ccc(C(F)(F)F)cc3)ccc2O[C@@H](C)CCCCO[C@@H]1CN(C)Cc1ccc2c(c1)OCO2 | active
64 | C[C@H](CO)N1C[C@H](C)[C@H](CN(C)Cc2ccc(C(F)(F)F)cc2)Oc2ccc(NC(=O)Nc3ccc(C(F)(F)F)cc3)cc2C1=O | active
65 | C[C@@H]1CCCCO[C@@H](CN(C)CC2CCCCC2)[C@@H](C)CN([C@H](C)CO)C(=O)c2cc(NC(=O)NC3CCCCC3)ccc2O1 | inactive
66 | Cc1cccc(C(=O)N2CCC[C@@H](Cn3cc(C(C)(C)N)nn3)C2)c1C | inactive
67 | O=C(CCCCCCC(=O)Nc1ccc([C@H]2C[C@H](c3ccccc3)O[C@H](c3ccncc3)O2)cc1)NO | inactive
68 | COc1ccc(NC(=O)Nc2cccc3c2O[C@@H](CN(C)CC2CCCCC2)[C@H](C)CN([C@@H](C)CO)C3=O)cc1 | inactive
69 | COc1ccc(S(=O)(=O)N(C)C[C@H]2Oc3ccc(NC(=O)Cn4cnnn4)cc3CC(=O)N([C@H](C)CO)C[C@@H]2C)cc1 | inactive
70 | CCOC(=O)[C@H]1C/C=C/C[C@H](C(=O)OCC)C(=O)O[C@H]2[C@@H](OC)O[C@H](CO)[C@@H](OC(=O)Nc3ccc4c(c3)OCO4)[C@@H]2OC1=O | active
71 | O=C1c2c(O)ccc(O)c2C(=O)c2c(NCCNCCO)ccc(NCCNCCO)c21 | active
72 | COCCOC(=O)N1C(=O)[C@@]2(c3cc(C#Cc4ccc(OC)cc4)ccc31)[C@H](C(=O)N1CCc3cc(OC)c(OC)cc3C1)[C@H]1C(=O)O[C@H](c3ccccc3)[C@H](c3ccccc3)N1[C@@H]2c1ccc(OCCO)cc1 | inactive
73 | C[C@H]1CN([C@@H](C)CO)C(=O)c2cc(NC(=O)C3CCCCC3)ccc2O[C@H]1CN(C)Cc1ccc(C(=O)Nc2ccccc2N)cc1 | inactive
74 | C[C@H](CO)N1C[C@H](C)[C@@H](CN(C)S(=O)(=O)c2ccc(F)cc2)Oc2ccc(NS(=O)(=O)c3ccc(F)cc3)cc2CC1=O | inactive
